Source: PubChem
The entries come from a sample that favours hits as a whole.
p53ts 32C tox: p53ts cell cytotoxicity, permissive temperature; H1299-p53A138V at 32C, ATP luminescence viability, 24 h; Potency, µM (doses to about 46.1 µM), without a hit: at the top dose activity change, negative = cytotoxicity, usual class: cytotoxic; actives 0.93% (n = 130,000);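 further: potency means the concentration at half of the fitted maximal effect; 0% = DMSO and -100% = full killing by reference compound; nearly all actives have a fitted effect of over 55% in size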
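Viability by ATPlite luminescence after 24 h compound treatment (up to 46 uM) at the permissive 32C. Cells are H1299 carrying p53 A138V. Scale runs from DMSO basal to 100 uM tamoxifen as full kill; AC50 from Hill fits.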
p53ts 39C kill: kills p53ts cells at the nonpermissive temperature; actives 1.5% (n = 130,000); Potency, µM (doses to about 46.1 µM), inactives show at the highest dose activity change, negative = cell killing, most hits filed as cytotoxic; H1299-p53A138V viability at 39C, ATP luminescence, 24 h; further: potency means the concentration at half of the fitted maximal effect; on the % scale 0 is the no-effect control and ±100 the full control effect; nearly all actives have a fitted effect of over 55% in size
Hsp90 Hop PPI: changes Hsp90-Hop TPR2A binding signal, up or down; AlphaScreen TPR2A-His6 binding biotin-Hsp90 C-terminal peptide; AID 595; actives 0.44% (n = 71,000); Potency, µM (top dose mostly 57 µM), for the others: at the top dose activity change, negative = inhibition; active means well fitted curve in either direction with a large enough effect; inconclusive means small, poorly fitted or top-dose-only effect, or another doubt; further: potency means the concentration at half of the fitted maximal effect; on the % scale 0 is the no-effect control and ±100 the full control effect
IMPase inh: cell-permeable inhibitors of inositol monophosphatase (IMPase). 120,000 tested, under 10 active. AID 901. P97697. CHO-M1 cells, IP1 accumulation, HTRF TR-FRET ratio. inhibition (IP1 accumulation), % at 46.1 µM; active means well fitted curve in the direction sought with a large enough effect in the signal ratio, not every such curve was filed as active; inconclusive means small, poorly fitted or top-dose-only effect, or a change in a side signal; inactive means no such curve, though single readings can be large or run the other way; the % refers to the signal ratio;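 further: cells stimulated with carbachol in lithium chloride buffer; plate controls were DMSO basal wells for no effect and reference inhibitor wells for full effect; higher means more IMPase inhibition seen as more IP1 and lower FRET ratio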
Target sequence (P97697 whole entry, looked up): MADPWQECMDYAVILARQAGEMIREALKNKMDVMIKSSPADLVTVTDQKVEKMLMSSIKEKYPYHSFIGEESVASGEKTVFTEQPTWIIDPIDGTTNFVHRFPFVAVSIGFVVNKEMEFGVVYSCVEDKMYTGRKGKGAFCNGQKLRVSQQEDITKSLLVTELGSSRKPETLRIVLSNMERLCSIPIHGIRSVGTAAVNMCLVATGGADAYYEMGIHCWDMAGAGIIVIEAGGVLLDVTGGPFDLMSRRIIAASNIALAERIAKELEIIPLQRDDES
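Seeded CHO-M1 cells were dosed with compound at up to 46 uM, stimulated with carbachol for 30 min, then lysed in IP-One detection reagents. Higher IP1 lowers the TR-FRET signal.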
IkB signaling: inhibitors of IkB signaling in ABC-DLBCL cells. ABC-DLBCL IkBa-CBG/CBR dual luciferase ratio, 4 h; response scale: scaled: untreated 0%, proteasome inhibitor 100%. Potency, µM (highest dose often 57.1 µM), for the others: at the top dose IkBa stabilization activation. actives 0.04% (n = 110,000); active means well fitted curve in the direction sought with a large enough effect in the signal ratio, not every such curve was filed as active; inconclusive means small, poorly fitted or top-dose-only effect, or a change in a side signal; the % refers to the signal ratio;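 further: potency means the concentration at half of the fitted maximal effect; the direction sought is a rising ratio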
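Luminescence ratio of IκBα-fused green versus native red beetle luciferase in OCI-Ly3 cells, 4 h post-doxycycline with compound; red signal alone, scaled from basal (0%) to zero light (-100%), flagged nonspecific or cytotoxic effects.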
FLuc inh: blocks Photinus pyralis firefly luciferase activity | actives 2.2% (n = 72,000) | Potency, µM (doses to about 57.1 µM), inactives show at the highest dose activity change, negative = inhibition, most hits filed as inhibitors | P08659 | purified firefly luciferase, luminescence, 8 min | AID 411; further: potency means the concentration at half of the fitted maximal effect; on the % scale 0 is the no-effect control and ±100 the full control effect; nearly all actives have a fitted effect of over 40% in size
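Substrate buffer containing 10 uM ATP (pH 7.2 imidazole, Mg2+, KCl, detergent, BSA) is dispensed, compound pinned in, then luciferase/luciferin detector mix added. After 8 min at ambient temperature, light output is measured.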
An asterisk follows results filed as active; ? = inconclusive; · = no result given; [ ] = remark or other dose. Unless noted, the call rests on the fitted dose curve; in most records, active means well fitted curve in the direction sought with a large enough effect; inconclusive means small, poorly fitted or top-dose-only effect, or another doubt; inactive means no such curve, though single readings can be large; an effect the other way counts as inactive or inconclusive.

SMILES	p53ts 32C tox	p53ts 39C kill	Hsp90 Hop PPI	IMPase inh	IkB signaling	FLuc inh
CCn1c(CN2CCOCC2)nc2cc(NC(=O)c3ccc([N+](=O)[O-])cc3)ccc21	-5%	11%	·	·	0%	·
COc1cccc(-c2cc(NCc3cccs3)ncn2)c1	25µM*	?	4%	·	-1%[11.4 µM]	-17%[2.29 µM]
Cc1ccc(Cc2c(C)nc3nc(SCC(=O)NC4CCC(C)CC4)nn3c2C)cc1 (stereo not given)	23%	20µM*	·	·	3%	·
CC1=CC(=C2C(=O)c3ccccc3C2=O)C=C(C)N1Cc1ccco1	?	?	-8%	11	?	13µM*
COC(=O)c1sccc1NC(=O)c1cc2c(s1)CCCC2	-27%	?	?	?	?	20µM*
O=C(COC(=O)c1cccs1)c1ccccc1	-6%	6%	1%	-3	1%	5µM*
CCOCc1cc(CN2CCN(c3ccccc3OC)CC2)c(O)c2ncccc12	5%	20µM*	·	·	2%	·
CCc1ccc(NC(=O)c2cc(CC(C)C)on2)cc1	-4%	-9%	0%[2.3 µM]	3	-4%	-14%
COc1cc(-c2cc3n(C)c(C)c(CCC(=O)NC4CCC(C)CC4)c(=O)n3n2)cc(OC)c1OC (stereo not given)	2%	-28%	·	·	?	·
COc1ccc(/C=C/C(=O)Nc2ccc3nc4c(c(Nc5ccc(OC)c(OC)c5)c3c2)CCCC4)cc1	11µM*	10µM*	·	·	?	·
CCOC(=O)c1cc(C)n(CC2CCC(C(=O)Nc3ccc(Cl)cc3)CC2)c1C (stereo not given)	26%	-7%	·	·	?	·
O=C(O)C1CCCCC1C(=O)OCCCCOC(=O)C1CCCCC1C(=O)O (stereo not given)	-5%	3%	-7%[11 µM]	-3	-1%	1%
CCC(=O)/C=C1/Sc2ccccc2N1CC	-12%	8%	·	5	·	·
Cc1ccc(/C=N/c2sc3c(c2C#N)CCC3)s1	?	?	-24%	-10	-1%	1.6µM*
CC(=O)Nc1ccc2c(c1)nc1n2CCOC1	·	·	·	6	·	·
O=C(NCC(c1cccs1)S(=O)(=O)c1cccs1)c1ccc(Cl)cc1 (stereo not given)	4%	-5%	·	·	?	·
COc1cccc(-n2c(=O)c3sc4ccccc4c3n(CC(=O)Nc3ccccc3OC)c2=O)c1	-12%	10µM*	·	·	13%	·
Cc1cc(=O)[nH]c(SCCOc2ccc(OC(C)C)cc2)n1	?	?	0%	4	-2%	16µM*
CCOC(=O)c1oc2ccc(CNC3CCCCC3)c(Cl)c2c1C	3%	-19%	·	9	·	·
Cc1cccc(/C=C(\C#N)c2nc3ccccc3c(=O)[nH]2)c1	-5%	10%	·	-1	?	·
CCCSc1ncnc2c1oc1ccccc12	0%	-7%	5%	5	-2%	-6%
COC(=O)c1oc2ccc(OC)cc2c1N	?	?	-2%	-9	-1%	?
NCCSCCC(=O)O	-13%[9.22 µM]	3%[9.22 µM]	0%[11 µM]	·	-1%[11.4 µM]	1%[11.4 µM]
Cc1oc(-c2ccccc2F)nc1Cn1c(SCc2cccc(Cl)c2)nc2ccncc21	6%	?	·	·	?	·
COc1cc(NC(=O)c2ccccc2)cc(OC)c1	-3%	-8%	6%	?	4%	-1%
Cc1cc(C)cc(OCC(=O)NCCN2CCOCC2)c1	-8%	-2%	0%	1	-1%	1%
CCN(CC)C(=O)Oc1ccc2c(=O)c(-c3ccccc3)coc2c1	-23%	?	8%	0	-9%	16µM*
O=C(Nc1ccc(N2CCCC2)cc1)c1ccc(Br)o1	?	-23%	?	5	2%	2.5µM*
Cc1ccccc1-n1c(C)nnc1SCc1nc2ccccc2s1	-8%	-15%	-4%	15	?	20µM*
